# Measurements taken from publication PMC11062922 (Nature Chemical Biology, 2023).
# Where two headings read alike, the source gives them in different places.
# Columns and labels:
# [1] = tested on: CDC7; design: species or system human, MV4-11 + K-562 + COLO205 + SK-N-BE2 + OVCAR-8; conditions: read-out: apparent Kd; compound concentrations: 100 nM and 1000 nM (sheet 'Samples'), CATDS: 9.1392533314382199E-2; n = 1
# [2] = tested on: CDKL5; design: species or system human, MV4-11 + K-562 + COLO205 + SK-N-BE2 + OVCAR-8; conditions: read-out: apparent Kd, compound concentrations: 100 nM and 1000 nM (sheet 'Samples'), n = 1
# [3] = tested on: CLK1; design: species or system human, MV4-11 + K-562 + COLO205 + SK-N-BE2 + OVCAR-8; conditions: read-out: apparent Kd, compound concentrations: 100 nM and 1000 nM (sheet 'Samples'), n = 1
# [4] = tested on: CLK4; design: species or system human, MV4-11 + K-562 + COLO205 + SK-N-BE2 + OVCAR-8; conditions: read-out: apparent Kd, compound concentrations: 100 nM and 1000 nM (sheet 'Samples'), n = 1
# [5] = tested on: CSNK2A1;CSNK2A3; design: species or system human, MV4-11 + K-562 + COLO205 + SK-N-BE2 + OVCAR-8; conditions: read-out: apparent Kd; compound concentrations: 100 nM and 1000 nM (sheet 'Samples'), CATDS: 0.31191577539645199; n = 1
# [6] = tested on: CSNK2A2; design: species or system human, MV4-11 + K-562 + COLO205 + SK-N-BE2 + OVCAR-8; conditions: read-out: apparent Kd; compound concentrations: 100 nM and 1000 nM (sheet 'Samples'), CATDS: 0.34928398987599801; n = 1
# [7] = tested on: DYRK1A; design: species or system human, MV4-11 + K-562 + COLO205 + SK-N-BE2 + OVCAR-8; conditions: read-out: apparent Kd, compound concentrations: 100 nM and 1000 nM (sheet 'Samples'), n = 1
# [8] = tested on: CDK16; design: species or system human, MV4-11 + K-562 + COLO205 + SK-N-BE2 + OVCAR-8; conditions: read-out: apparent Kd, compound concentrations: 100 nM and 1000 nM (sheet 'Samples'), n = 1
# [9] = tested on: CDK17; design: species or system human, MV4-11 + K-562 + COLO205 + SK-N-BE2 + OVCAR-8; conditions: read-out: apparent Kd; compound concentrations: 100 nM and 1000 nM (sheet 'Samples'), CATDS: 0.129072520880324; n = 1
# [10] = tested on: CDK9; design: species or system human, MV4-11 + K-562 + COLO205 + SK-N-BE2 + OVCAR-8; conditions: read-out: apparent Kd, compound concentrations: 100 nM and 1000 nM (sheet 'Samples'), n = 1
# [11] = tested on: GSK3A; design: species or system human, MV4-11 + K-562 + COLO205 + SK-N-BE2 + OVCAR-8; conditions: read-out: apparent Kd, compound concentrations: 100 nM and 1000 nM (sheet 'Samples'), n = 1
# [12] = tested on: GSK3B; design: species or system human, MV4-11 + K-562 + COLO205 + SK-N-BE2 + OVCAR-8; conditions: read-out: apparent Kd, compound concentrations: 100 nM and 1000 nM (sheet 'Samples'), n = 1
# [13] = tested on: SMG1; design: species or system human, MV4-11 + K-562 + COLO205 + SK-N-BE2 + OVCAR-8; conditions: read-out: apparent Kd; compound concentrations: 100 nM and 1000 nM (sheet 'Samples'), CATDS: 7.6423635677126206E-2; n = 1
# [14] = tested on: CDK2; design: species or system human, MV4-11 + K-562 + COLO205 + SK-N-BE2 + OVCAR-8; conditions: read-out: apparent Kd; compound concentrations: 100 nM and 1000 nM (sheet 'Samples'), CATDS: 3.2251458753321499E-2; n = 1
# [15] = tested on: CDK4; design: species or system human, MV4-11 + K-562 + COLO205 + SK-N-BE2 + OVCAR-8; conditions: read-out: apparent Kd; compound concentrations: 100 nM and 1000 nM (sheet 'Samples'), CATDS: 3.5176707262462401E-2; n = 1
# [16] = tested on: CSNK1D; design: species or system human, MV4-11 + K-562 + COLO205 + SK-N-BE2 + OVCAR-8; conditions: read-out: apparent Kd; compound concentrations: 100 nM and 1000 nM (sheet 'Samples'), CATDS: 3.5838047250471398E-2; n = 1
# [17] = tested on: CSNK1E; design: species or system human, MV4-11 + K-562 + COLO205 + SK-N-BE2 + OVCAR-8; conditions: read-out: apparent Kd; compound concentrations: 100 nM and 1000 nM (sheet 'Samples'), CATDS: 3.1149336029707601E-2; n = 1
# [18] = tested on: FLT3; design: species or system human, MV4-11 + K-562 + COLO205 + SK-N-BE2 + OVCAR-8; conditions: read-out: apparent Kd; compound concentrations: 100 nM and 1000 nM (sheet 'Samples'), CATDS: 6.99540125282513E-2; n = 1
# [19] = tested on: ICK; design: species or system human, MV4-11 + K-562 + COLO205 + SK-N-BE2 + OVCAR-8; conditions: read-out: apparent Kd; compound concentrations: 100 nM and 1000 nM (sheet 'Samples'), CATDS: 8.4231126757800603E-2; n = 1
# [20] = tested on: NEK9; design: species or system human, MV4-11 + K-562 + COLO205 + SK-N-BE2 + OVCAR-8; conditions: read-out: apparent Kd; compound concentrations: 100 nM and 1000 nM (sheet 'Samples'), CATDS: 3.4709334986352897E-2; n = 1
# [21] = tested on: NNT; design: species or system human, MV4-11 + K-562 + COLO205 + SK-N-BE2 + OVCAR-8; conditions: read-out: apparent Kd; compound concentrations: 100 nM and 1000 nM (sheet 'Samples'), CATDS: 3.3051747730414797E-2; n = 1
# [22] = tested on: NUAK1; design: species or system human, MV4-11 + K-562 + COLO205 + SK-N-BE2 + OVCAR-8; conditions: read-out: apparent Kd; compound concentrations: 100 nM and 1000 nM (sheet 'Samples'), CATDS: 4.2227707983222298E-2; n = 1
# [23] = target: Q6ZSR9 (human, UniProt Q6ZSR9); design: species or system MV4-11 + K-562 + COLO205 + SK-N-BE2 + OVCAR-8; conditions: read-out: apparent Kd; compound concentrations: 100 nM and 1000 nM (sheet 'Samples'), CATDS: 7.3176607259513596E-2; n = 1
# Q6ZSR9, sequence (Q6ZSR9 whole entry, looked up): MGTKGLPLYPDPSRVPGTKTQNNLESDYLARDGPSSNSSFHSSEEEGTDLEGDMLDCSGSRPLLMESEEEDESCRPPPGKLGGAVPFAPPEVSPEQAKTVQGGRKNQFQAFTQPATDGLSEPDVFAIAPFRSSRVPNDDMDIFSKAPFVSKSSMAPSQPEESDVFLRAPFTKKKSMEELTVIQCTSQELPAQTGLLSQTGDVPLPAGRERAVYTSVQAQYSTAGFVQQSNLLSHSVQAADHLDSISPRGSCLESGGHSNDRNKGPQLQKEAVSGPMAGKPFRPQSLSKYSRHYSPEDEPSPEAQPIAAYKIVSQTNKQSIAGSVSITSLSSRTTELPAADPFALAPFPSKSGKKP
# [24] = tested on: RIOK2; design: species or system human, MV4-11 + K-562 + COLO205 + SK-N-BE2 + OVCAR-8; conditions: read-out: apparent Kd; compound concentrations: 100 nM and 1000 nM (sheet 'Samples'), CATDS: 3.29501520790835E-2; n = 1
# [25] = tested on: TGFBR2; design: species or system human, MV4-11 + K-562 + COLO205 + SK-N-BE2 + OVCAR-8; conditions: read-out: apparent Kd; compound concentrations: 100 nM and 1000 nM (sheet 'Samples'), CATDS: 8.2747157817186001E-2; n = 1
smiles,measurement,setting,value
O=C1N=C(N[C@@H]2C[C@H]2c2ccccc2)S/C1=C\c1ccc2ncccc2c1 [RO4915610-000],potency estimated from few doses,[1],1800 nM
same,potency estimated from few doses,[2]; CATDS: 0.100532719571443,1130 nM
same,potency estimated from few doses,[3]; CATDS: 0.12211476464111,542 nM
same,potency estimated from few doses,[4]; CATDS: 0.114770368167016,671 nM
same,potency estimated from few doses,[5],61.5 nM
same,potency estimated from few doses,[6],51.1 nM
same,potency estimated from few doses,[7]; CATDS: 0.194548178255603,154 nM
CCN1CCC(C(=O)Nc2n[nH]c3nnc(-c4cccc(F)c4F)cc23)CC1.Cl [SB-686709-A],potency estimated from few doses,[8]; CATDS: 0.11637141533409,199 nM
same,potency estimated from few doses,[9],132 nM
same,potency estimated from few doses,[10]; CATDS: 8.2181630461084801E-2,1050 nM
same,potency estimated from few doses,[2]; CATDS: 0.15820279930109701,60.5 nM
same,potency estimated from few doses,[7]; CATDS: 8.3758685626984103E-2,937 nM
same,potency estimated from few doses,[11]; CATDS: 0.64867635498298803,0.589 nM
same,potency estimated from few doses,[12]; CATDS: 0.38395769159981902,1.75 nM
same,potency estimated from few doses,[13],1680 nM
COc1cccc(Nc2nccc(-c3cnn4ncccc34)n2)c1 [GW810576X],potency estimated from few doses,[8]; CATDS: 3.1157097879833801E-2,2230 nM
same,potency estimated from few doses,[14],1800 nM
same,potency estimated from few doses,[15],1130 nM
same,potency estimated from few doses,[10]; CATDS: 6.6122234274616706E-2,119 nM
same,potency estimated from few doses,[2]; CATDS: 0.306088725314409,8.45 nM
same,potency estimated from few doses,[3]; CATDS: 0.131869322388253,29.2 nM
same,potency estimated from few doses,[4]; CATDS: 7.3732839889054297E-2,90.9 nM
same,potency estimated from few doses,[16],1030 nM
same,potency estimated from few doses,[17],2230 nM
same,potency estimated from few doses,[7]; CATDS: 4.1731549571109597E-2,529 nM
same,potency estimated from few doses,[18],103 nM
same,potency estimated from few doses,[11]; CATDS: 0.103253823443788,45 nM
same,potency estimated from few doses,[12]; CATDS: 9.7411606637186801E-2,50.3 nM
same,potency estimated from few doses,[19],67.5 nM
same,potency estimated from few doses,[20],1210 nM
same,potency estimated from few doses,[21],1570 nM
same,potency estimated from few doses,[22],505 nM
same,potency estimated from few doses,[23],92.6 nM
same,potency estimated from few doses,[24],1590 nM
same,potency estimated from few doses,[25],70.2 nM
